Test results as given in PubChem BioAssay AID652208 (Broad Institute, 2013).
Potency and affinity values are given separately. Active and inactive are the calls of the source.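 How the source made its calls: active means Loss of cell signal with fitted half-effect dose at or below twice the top valid tested dose; inconclusive means Poor fit, or flat fit from -70 to -30 percent; inactive means Half-effect above limit, rising signal, or flat within 30 percent.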

Assay: viability loss in HEK293T cells – cell-based, cherry-picks, cytotoxicity control for HIV Vif inhibitor project, dose response (AID 652208)
Conditions: CellTiter-Glo luminescence, 24 h; series mostly up to 26 µM
With `CC(=O)Nc1ccc(S(=O)(=O)N2c3ccccc3C(C)=CC2(C)C)cc1` the outcome was “inactive”. In the case of `CCNC(=O)[C@H]1O[C@@H](n2cnc3c(N)nc(NCCc4ccc(CCC(=O)O)cc4)nc32)[C@H](O)[C@@H]1O`, the outcome is reported as “inactive”. In the case of `O=C(NC1CCCc2ccccc21)c1ccccc1Br` (stereo not drawn), the outcome is reported as “inactive”. In the case of `COc1cccc(N2CCN(C(=O)c3ccc(CS(=O)c4ccc(C)cc4)o3)CC2)c1` (stereo not drawn), the outcome is reported as “inactive”. For `Cc1ccc(-n2c(SCC(=O)Nc3ccc4c(c3)OCO4)nnc2-c2cccs2)cc1`, the outcome was “inactive”. With `COCc1cc(C)nc(SCC(=O)Nc2cccc3cccnc23)c1C#N` the outcome was “inactive”. With `COc1ccccc1CNC(=O)CSC1=NCCS1` the outcome was “inactive”. For `COc1ccc(OCCN2CCC(C(=O)NC(c3ccccn3)c3ccccc3OC)CC2)cc1` (stereo not drawn), the outcome was “inactive”. In the case of `Cc1nc(SCC(=O)N2CCCC2=O)nc(C)c1C`, the outcome is reported as “inactive”. For `CCOc1nc(N2CCCCC2)nc(-n2cc(-c3ccccc3)nn2)n1`, the outcome was “inactive”. With `O=C(Cn1c(=O)oc2cc(S(=O)(=O)N3CCCCC3)ccc21)N1CCc2ccccc21` the outcome was “inactive”. In the case of `COCCNCC(=O)Nc1nc(C)cs1`, the outcome is reported as “inactive”. For `CN(C)c1ccc(C(=O)c2ccc(N(C)C)c3ccccc23)cc1`, the outcome was “inactive”. For `COc1cc(Nc2nc3ccccc3n3nnnc23)cc(OC)c1OC`, the outcome was “inactive”. With `CCC(=O)N(CCC1(C(C)C)CCOC(C)(C)C1)Cc1ccco1` (stereo not drawn) the outcome was “inactive”. For `COc1ccc(CCNC(=O)[C@@H](NC(N)=O)C(C)C)cc1`, the outcome was “inactive”. In the case of `COc1ccc(-c2ccc3c(N)c(C(=O)c4ccc(OC)c(OC)c4)sc3n2)cc1`, the outcome is reported as “inactive”. In the case of `CC1Cc2ccccc2N1C(=O)COC(=O)c1ccccc1NCCO` (stereo not drawn), the outcome is reported as “inactive”. With `S=C(NC1CC1)N1CCc2ccccc2C1` the outcome was “inactive”. With `Cc1ccc2c(c1)N(CC(=O)N1CCCCCC1)C(=O)C(C)O2` (stereo not drawn) the outcome was “inactive”. With `CN(C)C(=O)c1cc(Br)ccc1Cl` the outcome was “inactive”. With `COc1cc(/C=C/C(=O)OCC(=O)N2CCCc3ccccc32)ccc1O` the outcome was “inactive”. With `Cc1cccc(Nc2nc(-c3ccc(O)c(O)c3)cs2)n1` the outcome was “inactive”. For `Cc1c(NC(=O)CC(O)(C(F)(F)F)C(F)(F)F)c(=O)n(-c2ccccc2)n1C`, the outcome was “inactive”. For `N#Cc1c(-c2ccccc2)cc(C2CC2)nc1SCC(=O)c1cccs1`, the outcome was “inactive”. With `CCN1C(=O)NC(c2ccccc2)C1=O` (stereo not drawn) the outcome was “inactive”. For `O=C(NCc1ccc(OC(F)(F)F)cc1)c1cccc2c1C(=O)c1ccc(N3CCCCC3)cc1S2(=O)=O`, the outcome was “inactive”. With `CCOC(=O)C1CCCN(C(=O)c2cc(S(=O)(=O)N(C)C)ccc2N2CCCC2)C1` (stereo not drawn) the outcome was “inactive”. With `COc1ccc(CC(NC(C)=O)C(=O)NC2CCN(C(=O)c3ccccc3F)CC2)cc1` (stereo not drawn) the outcome was “inactive”. With `N#Cc1cc2c(=O)n3ccccc3nc2n(-c2ccccc2Cl)c1=O` the outcome was “inactive”. With `FC(F)(F)c1nnc2c3ccccc3c(Cl)nn12` the outcome was “inactive”. With `O=C(O)c1ccc(-c2nc(-c3cccc(C(F)(F)F)c3)cs2)cc1` the outcome was “inactive”. For `COc1ccc(-c2nc(CS(=O)(=O)CC(=O)NCCc3ccccc3)c(C)o2)cc1`, the outcome was “inactive”. For `N#Cc1c(C(F)(F)F)cc(-c2ccco2)nc1SCc1ccncc1`, the outcome was “inactive”. For `CC(=O)Nc1ccc(C2(c3ccc(NC(C)=O)cc3)NC(=O)c3ccccc32)cc1`, the outcome was “inactive”. In the case of `Cc1ccc(C(C)C)c(OCC#CCN2CCOCC2)c1`, the outcome is reported as “inactive”. For `COc1cc(-c2cc(=O)c3c(O)c(OC)c(OC)c(O)c3o2)ccc1O`, the outcome was “inactive”. In the case of `CC(=O)Nc1ccc(-c2ccnc3c2CC(C(=O)NCc2ccccc2)O3)cc1` (stereo not drawn), the outcome is reported as “inactive”.
